Screens deposited in PubChem by National Center for Advancing Translational Sciences (NCATS).
AmpC inh detg – AmpC beta-lactamase inhibition with detergent present; Potency, µM (series often up to 114 µM), without a hit: at the top dose activity change, negative = inhibition, usual class: inhibitors; AID 485294; P00811; 370,000 compounds, 0.041% hits; AmpC hydrolysis of nitrocefin, absorbance 480 nm, 0.01% Triton;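 note: 0% = no-compound wells and -100% = no-enzyme wells; nearly all actives have a fitted effect of over 25% in size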
Target sequence (P00811 whole entry, looked up): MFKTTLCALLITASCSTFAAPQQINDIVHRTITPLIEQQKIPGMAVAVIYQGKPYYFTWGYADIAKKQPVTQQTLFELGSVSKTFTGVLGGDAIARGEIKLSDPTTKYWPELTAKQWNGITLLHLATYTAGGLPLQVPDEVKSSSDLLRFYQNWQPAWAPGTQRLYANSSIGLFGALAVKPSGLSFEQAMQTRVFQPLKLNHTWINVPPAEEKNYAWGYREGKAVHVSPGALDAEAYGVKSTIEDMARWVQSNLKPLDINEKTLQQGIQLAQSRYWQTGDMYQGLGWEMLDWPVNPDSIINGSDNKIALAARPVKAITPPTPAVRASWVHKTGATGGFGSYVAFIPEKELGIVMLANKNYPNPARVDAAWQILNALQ
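20 mM phosphate pH 7.0 + 0.01% (detergent screen) or 0.0001% Triton X-100; 5.3 nM AmpC reagent; cpd preinc 15 min RT; nitrocefin (800 uM stock) to start; A480 q20 s × 4 min; Activity was normalised to no-enzyme and no-compound control wells.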
Sm TGR block – blocks Schistosoma mansoni thioredoxin glutathione reductase; Q962Y6; purified TGR, DTNB reduction, TNB absorbance 405 nm; Potency, µM (titrated, usually from 114 µM), for the others: at the highest dose activity change, negative = inhibition, hits mostly inhibitors; 360,000 compounds, 3% hits; AID 485364; note: nearly all actives have a fitted effect of over 60% in size
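First, TGR (20 nM dispensed) and NADPH were mixed with compound. Second, a 15 min room-temperature incubation followed. Third, further NADPH and then DTNB were added to start the reaction. Finally, TNB absorbance was monitored kinetically.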
AmpC no deterg – AmpC beta-lactamase inhibition without detergent | P00811 | AmpC nitrocefin hydrolysis, absorbance 480 nm, 0.0001% Triton | Potency, µM (series often up to 57.1 µM), for inactives: at the top dose activity change, negative = inhibition, hits mostly inhibitors | 330,000 compounds, 0.52% hits;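 note: plate controls were no compound for no effect and no enzyme for full effect; nearly all actives have a fitted effect of over 20% in size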
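AmpC (5.3 nM in the dispensed reagent) in 20 mM phosphate pH 7.0 with 0.01% (detergent screen) or 0.0001% Triton X-100 was preincubated with compounds for 15 min at room temperature. Nitrocefin was then added from an 800 uM solution, and hydrolysis was followed at 480 nm.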
Numbers without * were called inactive; ? = inconclusive; / = not tested or not shown. This is a sample that favours compounds with a hit; in the whole collection about 3.3% have one here. Calls come from the whole dose curve; as a rule, active = well fitted curve in the direction sought with a large enough effect; inconclusive = small, poorly fitted or top-dose-only effect, or another doubt; inactive = no such curve, though single readings can be large; an effect the other way counts as inactive or inconclusive. Unless noted, % is set by controls: 0 for no effect and ±100 for the full control effect; potency is the fitted concentration of half-maximal effect.

SMILES | AmpC inh detg | Sm TGR block | AmpC no deterg
COc1ccc2ccccc2c1CN1CCN(C(=O)c2ccccc2)CC1 | 0% | 28µM* | 136%
O=C(NC(N1CCCCCC1)C(Cl)(Cl)Cl)c1ccccc1Cl (configuration not stated) | ? | ? | -14%
O=S(=O)(c1ccccc1)N1N=C(c2ccc(O)cc2)CC1c1ccco1 (configuration not stated) | 1% | -4% | 14µM*
Cc1noc(/C=C/c2ccco2)c1S(=O)(=O)N1CCC(C(=O)N2CCc3ccccc3C2)CC1 | ? | 11µM* | -1%
COc1ccc(C2=NN(C(C)=O)C(c3cn(-c4ccccc4)nc3-c3cccs3)C2)cc1 (configuration not stated) | 1% | 2% | /
O=C(Nc1nc2ccccc2s1)Nc1ccc(F)cc1F | 2% | -3% | -37%
O=C(/C=C/Nc1ccccc1C(=O)O)c1cccs1 | 1% | -4% | -15%
Cc1nn(-c2ccccc2)c(Cl)c1/C=N/NC(N)=O | 0% | 4% | -10%
Cc1cc(SCC(=O)c2ccc(O)c(O)c2)n2nc(C)c(-c3ccccc3)c2n1 | 4% | 0% | 6.3µM*
CC1(C)Cc2[nH]c(=S)c(C#N)cc2CO1 | -5% | 32µM* | -6%
CCn1c(=NC(=O)c2cccc(N3C(=O)CCC3=O)c2)sc2c(OC)ccc(OC)c21 | 5% | 6% | -8%
COc1ccc(S(=O)(=O)/N=C2/NC(=O)/C(=C/c3ccco3)S2)cc1 | -4% | ? | -26%
CC1=C(C(=O)OCCBr)C(c2cccc3ccccc23)NC(=O)N1 (configuration not stated) | ? | 40µM* | -24%
COc1ccc2[nH]cc(CCn3ccc(O)c(C/C=C/c4ccccc4)c3=O)c2c1 | 0% | 0% | 16µM*
COc1ccc(Nc2oc(-c3ccc(COc4ccccc4C)o3)nc2C#N)cc1 | 6% | 0% | /
COc1ccc(Cl)cc1NC(=O)N1CCC(CN2CCc3ccccc3C2)CC1 | 1% | -17% | /
Cc1ccc(NC(=O)C2CCCN(S(=O)(=O)c3ccc4c(c3)CCCC(=O)N4)C2)cc1N(C)C (configuration not stated) | 23% | 7% | /
Cc1csc(NC(=O)/C=C/c2ccc3c(c2)OCO3)n1 | -3% | 3% | -25%
Cc1ccc(S(=O)(=O)Nc2ccc(NC(=O)/C=C/C(=O)O)cc2)cc1 | -3% | 50µM* | -19%
Cc1ccc(CSc2cn(CC(=O)N3CCCCC3)c3ccccc23)cc1 | -5% | -3% | /
CC(C)(C)C1CCc2c(sc(NC(=O)Cn3nnc(-c4ccccc4F)n3)c2C#N)C1 (configuration not stated) | -9% | -2% | /
O=c1c(-c2cc(-c3ccccc3)nc3c2COc2ccc(Cl)cc2-3)coc2ccc(F)cc12 | -1% | -2% | /
COc1ccc(NC(=O)Cn2cc(C(=O)C3CC3)c3ccccc32)cc1 | 0% | 3% | -14%
O=C(CN1C(=O)CC(c2ccccc2)=Nc2ccccc21)Nc1ccc(Br)cc1 | 18% | -3% | /
COc1cc(/C=N/n2c(-c3ccccc3)n[nH]c2=S)ccc1O | 13% | 4% | -50%
SMILES | AmpC inh detg | Sm TGR block | AmpC no deterg
CCOC(=O)c1c(C)n(-c2ccccc2)c2ccc(OC(=O)c3cc(OC)cc(OC)c3)cc12 | 2% | -1% | /
COc1ccccc1NC(=O)CSc1nnc(-c2nonc2NC(C)=O)n1-c1ccccc1 | 12% | -2% | /
CCCCc1cc(=O)oc2cc(C)c3c(C(C)(C)C)coc3c12 | -10% | 2% | /
CCCCN(C)CCNC(=O)c1ccc(Cn2c(=O)[nH]c3cc(OC)c(OC)cc3c2=O)cc1 | 6% | 3% | /
COc1ccc(-n2c(/C=C/c3cccc4ccccc34)nc3ccccc3c2=O)cc1Cl | 5% | 3% | /
COc1cccc(CNC(=O)c2cc3c(s2)-c2c(C)cccc2OC3)c1 | -2% | -5% | /
Cc1ccc(C(Nc2ccccn2)c2ccc3cccnc3c2O)cc1 (configuration not stated) | -8% | 1µM* | /
CC1CCCN(Cc2c(O)ccc3c2O/C(=C\c2ccco2)C3=O)C1 (configuration not stated) | 20% | 25µM* | -31%
CC(C)C1Nc2ccc(S(N)(=O)=O)cc2C2C=CCC21 (configuration not stated) | -2% | 13µM* | -48%
Cc1cc(/C=C2\SC(=O)N(CC(=O)Nc3ccccc3F)C2=O)c(C)n1C | 4% | 25µM* | 2%
